Experimental data reported in the OligoGym collection.

biological target: HIP1R; assay: pooled miR-30 sensor sort-seq; sequence = guide strand; conditions: shRNA
Note: reference of the scale not given here.

Row | Sequence | sensor-assay potency score (higher = more potent)
1 | TTGAGCTGTCGGAAAACTGATT | -1.02
2 | TTGATGGCTTTGCTGATGCTGA | -1.07
3 | TAATCAAACATCTCCACAGTGA | -0.629
4 | TTGGTGGTTACACTTCGGGGGG | -1.01
5 | TTGAACAGGAGCTTGACCGTGT | 0.954

biological target: HIST1H2BM; assay: as above; conditions: shRNA

Row | Sequence | sensor-assay potency score (higher = more potent)
6 | TTGTACACATACACAGAGTAGC | -0.844
7 | TTTGCGCTTCTTTCCATCCTTC | -0.136
8 | TACACAGAGTAGCTCTCCTTGC | -0.828
9 | TTCCATCCTTCTTCTGAGCCTT | -0.589
10 | TTCTTTCCATCCTTCTTCTGAG | -0.665
11 | TTGTTAATGGCCTTCTTGGAGC | -1.15
12 | TAGCAGTAGGCGCACGGCCGTC | -1.42
13 | ATACACAGAGTAGCTCTCCTTG | -0.936
14 | TCCATCCTTCTTCTGAGCCTTG | -1.16
15 | TTAATGGCCTTCTTGGAGCCTT | -0.535
16 | TAGCCTTGGAAGAGATGCCGGT | -0.26
17 | TACACATACACAGAGTAGCTCT | -0.419

biological target: HIST1H2BN; assay: as above; conditions: shRNA

Row | Sequence | sensor-assay potency score (higher = more potent)
18 | TCTTCTGGGCCTTTGTCACTGC | -0.0714
19 | TTGCCGTCCTTCTTCTGGGCCT | -0.777
20 | TGGCCTTGGACGAGATACCGGT | -1.2
21 | TTCTGGGCCTTTGTCACTGCCT | -1.05
22 | TTTGTCACTGCCTTCTTGGAGC | -0.47
23 | TTCTTCTGGGCCTTTGTCACTG | -0.654
24 | TACACGTACACGGAGTAGCTCT | -0.756
25 | TTGGAGCCTTTCTTCGGGGCAG | -0.909
26 | TCACTGCCTTCTTGGAGCCTTT | -1.34
27 | TTGTACACGTACACGGAGTAGC | -0.485
28 | TCGAAGATGTCATTGACGAAGG | -1.38
29 | TTCTTGGAGCCTTTCTTCGGGG | -0.852
30 | TTGGACGAGATACCGGTGTCGG | -1.16

biological target: HIST1H4A; assay: as above; conditions: shRNA

Row | Sequence | sensor-assay potency score (higher = more potent)
31 | TTGTCACGCAACACCTTGCGGT | -0.404
32 | ATGTTGTCACGCAACACCTTGC | -1.02
33 | TCACGCAACACCTTGCGGTGGC | 0.266
34 | TATAGGTGACAGCGTCACGGAT | -1.01
35 | TGACTGTCTTGCGCTTGGCGTG | -1.68
36 | AACACCTTGAGCACCCCGCGAG | -0.99
37 | TGTCACGCAACACCTTGCGGTG | -1.69
38 | AAAAACACCTTGAGCACCCCGC | 0.101
39 | TAGATCAGACCAGAGATCCGCT | 0.162
40 | ATAGGTGACAGCGTCACGGATC | -0.773
